# Test results reported in PubChem BioAssay (NCI).
# The panel holds about 83,000 compounds, 20% with a hit somewhere; the sample as a whole holds those more often.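 Each cell line was grown in a 96-well plate and treated with one concentration of compound for 48 hours. Values below 10 were considered active.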 Values without a mark were called inactive. Activity calls are given as the source filed them.
# Legend:
# Assay in all cases: NCI-60 one-dose screen, 48 h (100 = growth as untreated, 0 = no growth, -100 = all killed)
# SR leukemia = settings: 10 µM unless noted
# RPMI-8226 leukemia = settings: 10 µM unless noted
# OVCAR-8 ovarian = settings: 10 µM unless noted
# OVCAR-5 ovarian = settings: 10 µM unless noted
# OVCAR-4 ovarian = settings: 10 µM unless noted
# SK-OV-3 ovarian = settings: 10 µM unless noted
# IGROV1 ovarian = settings: 10 µM unless noted
# OVCAR-3 ovarian = settings: 10 µM unless noted
# HS 578T breast = settings: 10 µM
# NCI/ADR-RES ovarian = settings: 10 µM unless noted
# T-47D breast = settings: 10 µM unless noted
# BT-549 breast = settings: 10 µM unless noted
# MDA-MB-435 melanoma = settings: 10 µM unless noted
# SW-620 colon = settings: 10 µM unless noted
# MCF7 breast = settings: 10 µM unless noted
# HCT-116 colon = settings: 10 µM unless noted
# HCC-2998 colon = settings: 10 µM unless noted
# KM12 colon = settings: 10 µM unless noted
SMILES,growth (SR leukemia),growth (RPMI-8226 leukemia),growth (OVCAR-8 ovarian),growth (OVCAR-5 ovarian),growth (OVCAR-4 ovarian),growth (SK-OV-3 ovarian),growth (IGROV1 ovarian),growth (OVCAR-3 ovarian),growth (HS 578T breast),growth (NCI/ADR-RES ovarian),growth (T-47D breast),growth (BT-549 breast),growth (MDA-MB-435 melanoma),growth (SW-620 colon),growth (MCF7 breast),growth (HCT-116 colon),growth (HCC-2998 colon),growth (KM12 colon)
C/C(=N\NC(=S)Nc1ccccc1)c1ccccn1,13.7%,33.5%,11.8%,35.6%,33.5%,40%,15.7%,9.49% (active),64.1%,17.2%,28.7%,40.2%,59.6%,35%,18.7%,6.94% (active),48.1%,29.7%
CC1=NOCC(=O)N1,97.5%,99.9%,107%,95.3%,95.4%,103%,104%,108%,117%,110%,99.1%,104%,100%,103%,98.6%,98.5%,116%,107%
C=C(C)c1ccc(/C=N/NC(N)=S)cc1,66.9%,72%,81.5%,120%,83.7%,125%,82.8%,101%,65.6%,97.8%,67.2%,99.4%,87%,97.9%,51.1%,84.5%,110%,55.4%
COc1cccc2nc(Nc3cccc(NC(=O)c4ccc(N5CCN(C)CC5)c(C(F)(F)F)c4)c3)ccc12,-7.69% (active),7.17% (active),30.7%,61.5%,39.5%,81.7%,28.6%,29.6%,32.6%,43.9%,36.7%,67%,19.9%,-33.3% (active),-12.9% (active),6.56% (active),-7.74% (active),-7.59% (active)
CC(=O)N[C@@H](CCC(N)=O)C(=O)O,104%,107%,98.8%,111%,111%,96.7%,84.9%,102%,81.7%,98.9%,107%,118%,99.6%,94.1%,98.8%,96.3%,99.5%,103%
COc1ccc(-c2oc(=O)ccc2-c2cc(OC)c(OC)c(OC)c2)cc1F,7.57% (active),80.8%,79.9%,69.2%,105%,106%,80.4%,107%,86.4%,57.9%,104%,98.5%,-2.61% (active),46.4%,44%,60.2%,65%,41.6%
Cc1ccc(NC(=O)c2nc(S(C)=O)oc2-c2ccc(F)cc2)cc1Nc1nccc(-c2cccnc2)n1 (stereo unspecified),-14.7% (active),5.05% (active),37.9%,112%,108%,90.3%,33.1%,18.8%,82%,95.9%,40%,26.9%,82.5%,8.58% (active),50.7%,-53.3% (active),97.5%,50.1%
COc1ccc2c(c1)CCCC21C(=O)Nc2c(Cl)cccc21 (stereo unspecified),29.6%,82.9%,84.6%,92.9%,96.1%,71.9%,88.5%,76.3%,85.8%,18.3%,87.6%,91%,-11.8% (active),42.8%,81.8%,49.5%,88.3%,61.3%
O=C(C=P(c1ccccc1)(c1ccccc1)c1ccccc1)CCl,3.51% (active),-19.2% (active),-37.1% (active),1.7% (active),-37.3% (active),24.6%,-69.5% (active),-85.1% (active),18.6%,-27% (active),-73.8% (active),-11.3% (active),-98.6% (active),-50.7% (active),-16.6% (active),-70.2% (active),-21.6% (active),1.36% (active)
Cc1cc2nc3c(=O)[nH]c(=O)nc-3n(CC=O)c2cc1C,129%,140%,121%,96.2%,100%,106%,88.7%,106%,101%,111%,100%,113%,92.2%,99.9%,99%,106%,111%,107%
C[C@]12CCc3nc(Nc4ccc(O)cc4)sc3C1=CC[C@@H]1[C@@H]2CC[C@]2(C)/C(=N/NC(N)=S)CC[C@@H]12,-5.27% (active),-16.3% (active),4.45% (active),49.9%,-16.9% (active),-19% (active),-61.2% (active),-68.8% (active),-4.57% (active),15%,-31.6% (active),9.89% (active),-68.5% (active),-62% (active),-35% (active),-81% (active),-18.2% (active),-64.9% (active)
c1ccc(-c2[nH]c3ccccc3c2-c2ccccc2)cc1,88.6%,32.6%,92%,91.8%,78%,95%,120%,96.1%,106%,95.7%,66.1%,110%,84.6%,88.3%,94.9%,81.2%,114%,92.4%
COc1ccc2nc(NC(=O)/C(=C/c3cc(OC)c(OC)c(OC)c3)c3ccc(OC)c(OC)c3)sc2c1,73%,96.6%,90%,91.9%,93.4%,104%,81.6%,84.4%,103%,89%,74.4%,101%,101%,102%,87.1%,96.3%,113%,101%
CCSc1ccc([C@@H]2[C@@H](N)C(=O)N2c2cc(OC)c(OC)c(OC)c2)cc1,14.4%,18%,32.4%,42.7%,54.4%,44%,47.9%,-23.8% (active),34.5%,3.99% (active),60.3%,32.7%,-59.7% (active),25.8%,19.6%,10.2%,31.2%,19.4%
CC1(C)C(N(O)C(=O)Nc2ccc(Cl)cc2)N(c2ccc(Cl)cc2)C(=O)N1CC(=O)N/N=C/C=C/c1ccc([N+](=O)[O-])o1 (stereo unspecified),-13.1% (active),-23.7% (active),3.32% (active),6.4% (active),14.9%,57.8%,-5.58% (active),-26.8% (active),-11.4% (active),95%,34.3%,-19.1% (active),-15.3% (active),-15.7% (active),7.37% (active),-98.1% (active),-90.6% (active),23.1%
O=C(Oc1c(Cl)c(Cl)c(Cl)c(Cl)c1Cl)C1CCCN1C(=O)OCc1ccccc1 (stereo unspecified),30.1%,6.32% (active),34.7%,94.9%,51%,46.4%,37.3%,79.1%,73.2%,27.6%,2.01% (active),54.9%,84.2%,22.2%,29.6%,15.9%,49.1%,23.6%
COc1cc(C2=NOC(c3cc(OC)c(OC)c(OC)c3)C2)ccc1OCCCCOc1cc2c(cc1OC)C(=O)N1CCC[C@H]1C=N2 (stereo partly specified),-24.8% (active),-27.3% (active),6.96% (active),9.04% (active),-35.6% (active),10.4%,-3.57% (active),-34.1% (active),-10.4% (active),18.4%,-11.9% (active),-96.8% (active),-74.1% (active),-31.7% (active),-5.09% (active),2.63% (active),-57.4% (active),-24.3% (active)
